About 79,000 compounds went through this panel and 15% of them were active in at least one assay; those are over-represented in the sample as a whole. Unmarked numbers belong to inactive results. Activity calls are given as the source filed them. Cut-off read from the data, not from the text of the source: active = growth inhibition above about 70%; inactive = the rest.
Experiments:
[1] = NCI Yeast Anticancer Drug Screen. Data for the rad50 strain (AID 155);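 note: 0% = growth of vehicle-only cultures of the same strain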; settings: S. cerevisiae rad50 strain growth inhibition, hits give high values
How it was run: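 Inhibition values express reduced yeast growth in compound-treated cultures relative to vehicle-treated controls.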

[2] = NCI Yeast Anticancer Drug Screen. Data for the mec2-1 strain (AID 157); settings: S. cerevisiae mec2-1 strain, hits give high values
How it was run: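 Test agents were screened against the mec2-1 yeast strain, with defined DNA repair or cell cycle alteration. Growth was scored as inhibition against vehicle-only controls.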

[3] = NCI Yeast Anticancer Drug Screen. Data for the sgs1 mgt1 strain (AID 161);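 note: 0% = growth of cultures given vehicle only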; settings: S. cerevisiae sgs1 mgt1 strain, hits give high values
How it was run: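 Genetically altered yeast, compound exposure, growth inhibition relative to vehicle.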

[4] = NCI Yeast Anticancer Drug Screen. Data for the cln2 rad14 strain (AID 165);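 note: 0% = growth equal to vehicle treated cultures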; settings: S. cerevisiae cln2 rad14 strain, hits give high values
How it was run: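 Growth of compound-exposed yeast (cln2 rad14 genotype) measured and expressed as inhibition relative to vehicle.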

[5] = NCI Yeast Anticancer Drug Screen. Data for the bub3 strain (AID 167); settings: S. cerevisiae bub3 mutant strain, hits give high values
How it was run: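 Steps: expose the mutant yeast strain to compound; grow alongside vehicle-treated cultures; measure growth; express inhibition against the vehicle cultures.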

[6] = NCI Yeast Anticancer Drug Screen. Data for the mlh1 rad18 strain (AID 175); settings: S. cerevisiae mlh1 rad18 strain growth inhibition, hits give high values
How it was run: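 In this whole-cell yeast screen, a strain with altered DNA damage repair is challenged with compound, and its growth is measured against matched vehicle-treated controls.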

[7] = at 5.0 µM (retest, dose inferred, filed as 0.5)
[8] = at 50.0 µM (retest, dose inferred, filed as 5.0)

SMILES	growth inhibition [1, 7]	growth inhibition [1, 8]	growth inhibition ([1]; at 50.0 µM)	growth inhibition [2, 7]	growth inhibition [2, 8]	growth inhibition ([2]; at 50.0 µM)	growth inhibition [3, 7] [%]	growth inhibition [3, 8]	growth inhibition ([3]; at 50.0 µM)	growth inhibition [4, 7]	growth inhibition [4, 8]	growth inhibition ([4]; at 50.0 µM)	growth inhibition [5, 7]	growth inhibition [5, 8]	growth inhibition ([5]; at 50.0 µM)	growth inhibition [6, 7]	growth inhibition [6, 8]	growth inhibition ([6]; at 50.0 µM)
O=C1COCC(=O)OCCOCCSCCOCCO1	5%	11%	-4.6%	0%	5%	-1.2%	1	1%	-7%	4%	41%	37.2%	-4%	4%	8.75%	8%	15%	7.75%
COc1ccc(OC)c(/C=C/NC=O)c1	-10%	10%	-11.4%	-11%	-7%	13.2%	-12	-2%	-6.4%	-15%	5%	49.2%	-1%	-2%	-4.35%	5%	-24%	-0.95%
CC(C)=CCc1c2c(c3occ(-c4ccc(O)c(O)c4)c(=O)c3c1O)C=CC(C)(C)O2	16%	90% (active)	90.8% (active)	29%	95% (active)	94.1% (active)	9	93% (active)	94.8% (active)	-25%	76% (active)	91.5% (active)	-7%	94% (active)	89% (active)	-2%	90% (active)	90.8% (active)
O=C(Nc1ccccc1)c1cccc2ccccc12	2%	-8%	67.7%	4%	-1%	48%	6	-4%	55.1%	1%	-6%	24.1%	-18%	0%	51%	-15%	7%	70.8% (active)
COc1cccc2c1C(=O)c1c(O)c3c(c(O)c1C2=O)C[C@@](O)(C(C)=O)C[C@@H]3OC1CC([N+]([O-])(Cc2ccccc2)Cc2ccccc2)C(O)C(C)O1 (some centres undefined)	79% (active)	95% (active)	75.6% (active)	30%	87% (active)	23.9%	48	88% (active)	19.2%	23%	70% (active)	22.2%	32%	81% (active)	31.7%	70% (active)	92% (active)	10.8%
CCOC(=O)c1ccc(N(CCC(O)CN=[N+]=[N-])S(=O)(=O)c2ccc(C)cc2)cc1 (centres undefined)	9%	66%	57%	11%	23%	19.4%	18	63%	53.4%	0%	3%	40.6%	-4%	49%	5.9%	29%	84% (active)	55.1%
CC(C)N(C(=O)C12C3C4C5(C#N)C3C1(C#N)C5C42I)C(C)C (centres undefined)	41%	41%	82% (active)	22%	22%	48%	13	13%	31.6%	12%	12%	68.5%	17%	17%	91.5% (active)	11%	11%	46.4%
Oc1ccc(Cc2cc(Cl)cc(Cl)c2O)cc1Cl	84% (active)	100% (active)	99.5% (active)	84% (active)	99% (active)	99.7% (active)	68	99% (active)	99.4% (active)	91% (active)	99% (active)	99.3% (active)	70% (active)	100% (active)	99.3% (active)	94% (active)	100% (active)	99.2% (active)
CCCCCCCCCCCCCCCCS(=O)(=O)Cl	40%	96% (active)	61.5%	46%	98% (active)	32.2%	57	77% (active)	59.8%	31%	73% (active)	-6.35%	69%	78% (active)	46.7%	43%	99% (active)	53.8%
CC12CCC3c4cc(O)ccc4CCC3C1CCC2O (centres undefined)	4%	54%	50.2%	-4%	51%	26.5%	1	81% (active)	58.2%	-6%	41%	24.8%	-1%	54%	55.4%	4%	67%	37%
OC(CCN1CCOCC1)(c1cccc(Cl)c1)C1CCCCC1 (centres undefined)	3%	45%	72.1% (active)	1%	19%	-0.6%	0	73% (active)	45.7%	2%	40%	-26.9%	2%	68%	75.4% (active)	2%	58%	40.8%
CCCCCN(C(=O)CCl)c1ccccc1	2%	36%	55.7%	-3%	14%	35.2%	-1	19%	53.7%	3%	5%	13.8%	-4%	6%	50.5%	-2%	24%	67.6%
CC1(C(=O)O)CCC2(C)CCC3(C)C(=CC(=O)C4C5(C)CCC(O)C(C)(C)C5CCC43C)C2C1 (centres undefined)	12%	61%	52.4%	23%	78% (active)	64.8%	10	74% (active)	65%	30%	84% (active)	75.7% (active)	29%	78% (active)	60.5%	18%	80% (active)	71.3% (active)
CCC[CH2][Sn]([CH2]CCC)([NH]c1ncnc2[nH]cnc12)[NH]c1ncnc2[nH]cnc12	14%	96% (active)	87.8% (active)	14%	98% (active)	91.7% (active)	24	94% (active)	85.5% (active)	30%	89% (active)	85.2% (active)	14%	95% (active)	87.6% (active)	20%	98% (active)	86.9% (active)
ClC1=CC(Cl)=C2N=C(C(Cl)(Cl)Cl)N=C3N=C(C(Cl)(Cl)Cl)N=C1N32	29%	80% (active)	99.3% (active)	4%	88% (active)	99.5% (active)	44	85% (active)	99.2% (active)	12%	57%	99% (active)	21%	94% (active)	99.3% (active)	36%	86% (active)	99% (active)
c1ccc(N=Nc2ccc3ccccc3c2)cc1	5%	9%	16.1%	16%	10%	11.8%	6	6%	3.65%	1%	4%	-5.6%	3%	17%	83% (active)	8%	10%	21.8%
C1CCC(CCCCc2nn[nH]n2)CC1	0%	98% (active)	99.1% (active)	-30%	97% (active)	99.3% (active)	-1	96% (active)	99% (active)	0%	99% (active)	98.3% (active)	-6%	97% (active)	99.3% (active)	-7%	97% (active)	99% (active)
[Cl][Pt+2][Cl].[NH-]c1cc2ccccc2cc1[NH-]	2%	0%	64.5%	-34%	16%	51.4%	0	1%	69.2%	1%	17%	45%	0%	14%	20.4%	0%	-24%	76.2% (active)

From PubChem BioAssay (NCI)
